Source: PubChem BioAssay (NCI)
“And” between values parts separate entries of the source, which are not always exact repeats. Equal values may be shown once. The panel holds about 83,000 compounds, 20% with a hit somewhere; the sample as a whole holds those more often.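 Cells were grown in 96-well plates and exposed to the test compound at a single concentration for 48 hours; results are reported as percent growth, with values below 10 considered active.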 The source made the active and inactive calls.

Legend:
Test in all cases: NCI-60 one-dose screen, 48 h (100 = growth as untreated, 0 = no growth, -100 = all killed)
T-47D breast = test system: T-47D breast
BT-549 breast = test system: BT-549 breast
MDA-MB-435 melanoma = test system: MDA-MB-435 melanoma
SW-620 colon = test system: SW-620 colon
MCF7 breast = test system: MCF7 breast
HCT-116 colon = test system: HCT-116 colon
HCC-2998 colon = test system: HCC-2998 colon
KM12 colon = conditions: 10 µM unless noted

For `Clc1ccc(SSc2ccc(Cl)cc2)cc1`, the growth (T-47D breast; 10 µM unless noted) was 96.2% (inactive) and 103% (inactive), the growth (BT-549 breast; 10 µM unless noted) was 89% (inactive) and 9.06% (active) and the growth (MDA-MB-435 melanoma; 10 µM unless noted) was 94% (inactive) and 100% (inactive). The growth (SW-620 colon; 10 µM unless noted) was 97.3% (inactive) and 88.8% (inactive), the growth (MCF7 breast; 10 µM unless noted) was 102% (inactive) and 75.1% (inactive) and the growth (HCT-116 colon; 10 µM unless noted) was 95.9% (inactive) and 71% (inactive). For the same molecule, the growth (HCC-2998 colon; 10 µM unless noted) was 96.8% (inactive) and 98% (inactive).
`CC(=O)Nc1ccc(O)cc1` was tested, and the growth (T-47D breast; 10 µM unless noted) was 116% (inactive) and 103% (inactive) and 93.9% (inactive), the growth (BT-549 breast; 10 µM unless noted) was 94.3% (inactive) and 78.1% (inactive) and 101% (inactive) and the growth (MDA-MB-435 melanoma; 10 µM unless noted) was 105% (inactive) and 109% (inactive) and 110% (inactive). For the same molecule, the growth (SW-620 colon; 10 µM unless noted) was 106% (inactive) and 108% (inactive) and 103% (inactive), the growth (MCF7 breast; 10 µM unless noted) was 100% (inactive) and 68.3% (inactive) and 107% (inactive) and the growth (HCT-116 colon; 10 µM unless noted) was 100% (inactive) and 120% (inactive) and 104% (inactive). For the same molecule, the growth (HCC-2998 colon; 10 µM unless noted) was 102% (inactive) and 68.4% (inactive) and 110% (inactive) and the growth (KM12 colon) was 99.4% (inactive) and 38.3% (inactive) and 107% (inactive).
With `Nc1ccn(C2OC(CO)C(O)C2O)c(=O)n1` (stereo unspecified) the growth (T-47D breast; 10 µM unless noted) was 55.5% (inactive) and 58.3% (inactive) and 101% (inactive).
In the case of `CCN(CC)CCOc1ccc2c(c1)C(=O)c1cc(OCCN(CC)CC)ccc1-2`, the growth (T-47D breast; 10 µM unless noted) is reported as 111% (inactive) and 131% (inactive), the growth (BT-549 breast; 10 µM unless noted) is reported as 96% (inactive) and 76.3% (inactive) and the growth (MDA-MB-435 melanoma; 10 µM unless noted) is reported as 73.4% (inactive) and 67% (inactive). The growth (SW-620 colon; 10 µM unless noted) was 34.5% (inactive) and 26.1% (inactive), the growth (MCF7 breast; 10 µM unless noted) was 30.1% (inactive) and 7.03% (active) and the growth (HCT-116 colon; 10 µM unless noted) was 44.2% (inactive) and 13.2% (inactive). The growth (HCC-2998 colon; 10 µM unless noted) was 77.9% (inactive) and 56.5% (inactive).
With `CC1=C(/C=C/C(C)=C/C=C/C(C)=C/C(=O)O)C(C)(C)CCC1` the growth (T-47D breast; 10 µM unless noted) was 63.4% (inactive) and 86.2% (inactive) and 77.1% (inactive), the growth (BT-549 breast; 10 µM unless noted) was 100% (inactive) and 84.9% (inactive) and 99.2% (inactive) and the growth (MDA-MB-435 melanoma; 10 µM unless noted) was 92.3% (inactive) and 90.7% (inactive) and 107% (inactive). For the same molecule, the growth (SW-620 colon; 10 µM unless noted) was 111% (inactive) and 106% (inactive) and 116% (inactive), the growth (MCF7 breast; 10 µM unless noted) was 68.6% (inactive) and 67.4% (inactive) and 73.2% (inactive) and the growth (HCT-116 colon; 10 µM unless noted) was 83% (inactive) and 98.7% (inactive) and 89.6% (inactive). For the same molecule, the growth (HCC-2998 colon; 10 µM unless noted) was 108% (inactive) and 111% (inactive) and 105% (inactive).
For `CC#C[C@]1(O)CC[C@H]2[C@@H]3CCC4=CC(=O)CCC4=C3[C@@H](c3ccc4c(c3)OCO4)C[C@@]21C`, the growth (T-47D breast; 10 µM) was 45% (inactive), the growth (T-47D breast; 100 µM) was -16.5% (active) and the growth (BT-549 breast; 10 µM) was 77.8% (inactive). The growth (BT-549 breast; 100 µM) was -33.1% (active), the growth (MDA-MB-435 melanoma; 10 µM) was 94.7% (inactive) and the growth (MDA-MB-435 melanoma; 100 µM) was -35.6% (active). The growth (SW-620 colon; 10 µM) was 84.7% (inactive), the growth (SW-620 colon; 100 µM) was 4.2% (active) and the growth (MCF7 breast; 10 µM) was 82.2% (inactive). For the same molecule, the growth (MCF7 breast; 100 µM) was -4.09% (active), the growth (HCT-116 colon; 10 µM) was 78.4% (inactive) and the growth (HCT-116 colon; 100 µM) was -78.5% (active). The growth (HCC-2998 colon; 10 µM) was 94.4% (inactive) and the growth (HCC-2998 colon; 100 µM) was -22.7% (active).
For `COc1ccccc1C(C)=O`, the growth (T-47D breast; 10 µM unless noted) was 106% (inactive) and 96.2% (inactive), the growth (BT-549 breast; 10 µM unless noted) was 109% (inactive) and 100% (inactive) and the growth (MDA-MB-435 melanoma; 10 µM unless noted) was 104% (inactive) and 112% (inactive). The growth (SW-620 colon; 10 µM unless noted) was 95.4% (inactive) and 105% (inactive), the growth (MCF7 breast; 10 µM unless noted) was 103% (inactive) and 96.6% (inactive) and the growth (HCT-116 colon; 10 µM unless noted) was 107% (inactive) and 102% (inactive). The growth (HCC-2998 colon; 10 µM unless noted) was 111% (inactive) and 107% (inactive) and the growth (KM12 colon) was 102% (inactive) and 111% (inactive).
With `COc1ccc2ccccc2c1/C=N/N1CCCCC1` the growth (T-47D breast; 10 µM unless noted) was 94.2% (inactive), the growth (BT-549 breast; 10 µM unless noted) was 102% (inactive) and the growth (MDA-MB-435 melanoma; 10 µM unless noted) was 99.1% (inactive). For the same molecule, the growth (SW-620 colon; 10 µM unless noted) was 103% (inactive), the growth (MCF7 breast; 10 µM unless noted) was 84% (inactive) and the growth (HCT-116 colon; 10 µM unless noted) was 102% (inactive). The growth (HCC-2998 colon; 10 µM unless noted) was 109% (inactive) and the growth (KM12 colon) was 108% (inactive).
In the case of `O=C(O)CSCc1nc2ccccc2[nH]1`, the growth (T-47D breast; 10 µM unless noted) is reported as 104% (inactive), the growth (BT-549 breast; 10 µM unless noted) is reported as 108% (inactive) and the growth (MDA-MB-435 melanoma; 10 µM unless noted) is reported as 115% (inactive). For the same molecule, the growth (SW-620 colon; 10 µM unless noted) was 103% (inactive), the growth (MCF7 breast; 10 µM unless noted) was 96.4% (inactive) and the growth (HCT-116 colon; 10 µM unless noted) was 107% (inactive). For the same molecule, the growth (HCC-2998 colon; 10 µM unless noted) was 103% (inactive) and the growth (KM12 colon) was 111% (inactive).
In the case of `Cc1cc(-c2ccc(NS(=O)(=O)c3ccccc3)c(C)c2)ccc1NS(=O)(=O)c1ccccc1`, the growth (T-47D breast; 10 µM unless noted) is reported as 78.7% (inactive) and 105% (inactive), the growth (BT-549 breast; 10 µM unless noted) is reported as 79.7% (inactive) and the growth (MDA-MB-435 melanoma; 10 µM unless noted) is reported as 92.5% (inactive) and 102% (inactive). For the same molecule, the growth (SW-620 colon; 10 µM unless noted) was 92.2% (inactive) and 108% (inactive), the growth (MCF7 breast; 10 µM unless noted) was 60.4% (inactive) and 82.9% (inactive) and the growth (HCT-116 colon; 10 µM unless noted) was 70.7% (inactive) and 101% (inactive). The growth (HCC-2998 colon; 10 µM unless noted) was 100% (inactive) and 110% (inactive) and the growth (KM12 colon) was 72.3% (inactive) and 90.1% (inactive).
